Results from ChEMBL document CHEMBL4808148, “HDAC6 screening dataset using tau-based substrate in an enzymatic assay yields selective inhibitors and activators” (2021).
The whole screen tested about 5,600 compounds, of which about 390 (7%) showed an effect of 50% or more. Many of the other results were omitted from the sample, so strong results are more common in it than they were. Non-standard residues stand in square brackets, D forms with d. Residues, ends and D or L forms follow the SMILES beside them. αMeP = C[C@@]1(C(=O)O)CCCN1

What was measured:
[1] = biological target: T1, Protein deacetylase HDAC6 (Homo sapiens) (UniProt Q9UBN7); conditions: at 10 µM
T1 sequence (whole entry): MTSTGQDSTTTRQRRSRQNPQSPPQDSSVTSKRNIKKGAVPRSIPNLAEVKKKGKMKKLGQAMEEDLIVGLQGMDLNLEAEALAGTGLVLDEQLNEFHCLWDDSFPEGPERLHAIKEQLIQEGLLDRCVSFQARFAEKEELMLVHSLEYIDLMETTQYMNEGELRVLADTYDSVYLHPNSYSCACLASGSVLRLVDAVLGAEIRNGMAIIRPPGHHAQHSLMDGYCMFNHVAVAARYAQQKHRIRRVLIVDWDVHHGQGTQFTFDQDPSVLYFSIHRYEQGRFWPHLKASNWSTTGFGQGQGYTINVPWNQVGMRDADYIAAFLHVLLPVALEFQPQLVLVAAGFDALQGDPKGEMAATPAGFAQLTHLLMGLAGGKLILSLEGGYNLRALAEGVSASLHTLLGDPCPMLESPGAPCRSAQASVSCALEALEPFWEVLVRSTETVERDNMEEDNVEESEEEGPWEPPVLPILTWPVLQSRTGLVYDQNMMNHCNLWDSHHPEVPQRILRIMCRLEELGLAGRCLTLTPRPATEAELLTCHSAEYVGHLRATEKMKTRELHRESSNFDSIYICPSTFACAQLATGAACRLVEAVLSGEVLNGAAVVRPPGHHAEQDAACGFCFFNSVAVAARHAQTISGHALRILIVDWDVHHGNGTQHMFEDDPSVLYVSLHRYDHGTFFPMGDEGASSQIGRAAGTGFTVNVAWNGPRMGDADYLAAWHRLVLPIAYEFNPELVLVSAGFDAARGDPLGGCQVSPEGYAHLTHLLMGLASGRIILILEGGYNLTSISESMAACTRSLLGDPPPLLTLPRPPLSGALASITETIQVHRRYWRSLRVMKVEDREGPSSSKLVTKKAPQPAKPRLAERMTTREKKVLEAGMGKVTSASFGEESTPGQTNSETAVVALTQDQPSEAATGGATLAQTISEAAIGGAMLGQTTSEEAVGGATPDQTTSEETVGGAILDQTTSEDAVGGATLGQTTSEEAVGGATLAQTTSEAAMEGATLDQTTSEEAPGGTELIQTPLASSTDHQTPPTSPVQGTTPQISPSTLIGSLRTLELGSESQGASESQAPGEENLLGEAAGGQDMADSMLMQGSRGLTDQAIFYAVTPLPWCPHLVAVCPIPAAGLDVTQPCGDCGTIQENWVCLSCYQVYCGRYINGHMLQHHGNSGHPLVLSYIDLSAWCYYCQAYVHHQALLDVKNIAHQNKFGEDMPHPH

[2] = biological target: Protein deacetylase HDAC6 (Homo sapiens) (UniProt Q9UBN7); conditions: at 10 µM; remark: listed apart in the source

Row | Compound | inhibition [1] [%] | inhibition [2] [%]
1 | O=C(O)c1cccnc1Nc1cccc(C(F)(F)F)c1 | 74.8 | 
2 | COc1cc(/C=C(\C#N)C(N)=O)cc(CSc2nc3ccccc3s2)c1O | 17.9 | 
3 | CC(=O)Nc1ccc(S(=O)(=O)Nc2ccc([N+](=O)[O-])cc2)cc1 | 17.7 | 
4 | CC(C)C[C@@H](C(=O)N[C@@H](Cc1ccc(OCc2ccccc2)cc1)C(=O)NC(C)(C)C)N(C)Cc1ccc(C(C)(C)C)cc1 | 10.7 | 
5 | Cc1cc(-c2ccc(/N=N/c3ccc4c(S(=O)(=O)O)cc(S(=O)(=O)O)c(N)c4c3O)c(C)c2)ccc1/N=N/c1ccc2c(S(=O)(=O)O)cc(S(=O)(=O)O)c(N)c2c1O | 80.8 | 
6 | O=C1c2ccccc2C(Cc2ccncc2)(Cc2ccncc2)c2ccccc21 | 3.99 | 
7 | Nc1ncnc2c1ncn2[C@@H]1O[C@H](C[C@@H](N)CC[C@H](N)C(=O)O)[C@@H](O)[C@H]1O | -9.09 | 
8 | CC(C)[C@@H]1CC[C@@H](C)C[C@@H]1P(=O)(c1ccccc1)c1ccccc1 | -9.96 | 
9 | C/C=C\C1=C(C(=O)O)N2C(=O)C(NC(=O)C(N)c3ccc(O)cc3)C2SC1 (centres undefined) | -7.76 | 
10 | C[n+]1cccc(C(=O)[O-])c1 | 7.12 | 
11 | CCC[C@H](NC(=O)[C@@H]1[C@H]2CCC[C@H]2CN1C(=O)[C@@H](NC(=O)[C@@H](NC(=O)c1cnccn1)C1CCCCC1)C(C)(C)C)C(=O)C(=O)NC1CC1 | -8.83 | 
12 | CNCCC=C1c2ccccc2C=Cc2ccccc21 | 15.7 | 
13 | NC(=O)OCC(O)COc1ccc(Cl)cc1 (centres undefined) | 47.1 | 
14 | N[C@@H]1CCCN(c2c(/C=C3\SC(=O)NC3=O)cccc2-c2ccccc2)C1 | 104 | 
15 | C[C@@]1(C(=O)N[C@@H](CCC(=O)O)C(=O)O)CCCN1C(=O)CN (H-Gly-[αMeP]-Glu-OH) | -8.16 | 
16 | CN(C)C(=O)n1nnnc1Cc1ccc(-c2ccccc2)cc1 | 26.8 | 
17 | CC(C)C(=O)OC[C@@]1(N=[N+]=[N-])O[C@@H](n2ccc(N)nc2=O)[C@H](OC(=O)C(C)C)[C@@H]1OC(=O)C(C)C | 10.6 | 
18 | O=[N+]([O-])c1ccc2c(c1)S(=O)(=O)C=C2 | 20.7 | 
19 | CC(C)c1ccc(-c2cc(=O)c3ccccc3o2)cc1 | 101 | 
20 | NC(CC(F)C(=O)O)C(=O)O (racemic) | 38.9 | 
21 | CCN1C(=O)NC(c2ccccc2)C1=O (centres undefined) | 22.6 | 
22 | CCCn1c(=O)c2nc(C34CC5CC(CC3C5)C4)[nH]c2n(CCC)c1=O | 2.81 | 
23 | C[C@H](NCc1ccc(OCc2cccc(F)c2)cc1)C(N)=O | 83.6 | 
24 | CCOC(=O)c1ccc(N)cc1 | 16.9 | 
25 | CN(C)CCC(O)(c1ccccc1)c1ccccc1Cl (centres undefined) | 36.5 | 
26 | CC(=O)NC[C@H]1CN(c2ccc(-c3ccc(CNCc4cnn[nH]4)cc3)c(F)c2)C(=O)O1 | 35.9 | 
27 | TEPRENONE, CHEMBL5314356 |  | 27.9
28 | COc1ccc2cc1Oc1ccc(cc1)C[C@H]1c3c(cc4c(c3Oc3cc5c(cc3OC)CCN(C)[C@@H]5C2)OCO4)CCN1C | -6.05 | 
29 | O=C1c2ccccc2C(=O)C1c1ccc(Cl)cc1 | 18.6 | 
